Bioassay records (PubChem)
Sampled rows, rich in hits. Any-hit rate of the full collection: about 2.4%.
STAT1 blocker = STAT1 signaling inhibitors, primary screen, cell-based, HTS, luciferase reporter; NIH 3T3 STAT1-luciferase reporter, IFN-gamma, luminescence; 200,000 compounds, 0.35% hits; inhibition, % at 5.5 µM;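 active means inhibition above a set limit, the mean inhibition across all tested compounds plus 3 SD, cut at about 34% in these data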;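 further: 0% = IFN-gamma with DMSO and 100% = IFN-gamma with 300 µM nifuroxazide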
HSF1 inhib = HSF1 inhibitors in luciferase reporter cells, primary screen, cell-based, NIH3T3, luminescence | NIH3T3-HGL HSE-luciferase, MG132-induced, luminescence 8 h; active compounds read low | activity change, negative = inhibition, % at 7.5 µM (by protocol) | 300,000 compounds, 0.77% hits;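 active means more than half of replicate wells show activity change below -50%, luminescence cut by over half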;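 further: luciferase reports HSF-1 transcriptional activity via heat shock element; 0% = median of DMSO wells and -100% = zero luminescence signal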
C8 TRAIL sens = viability loss with TRAIL in NB7+C8 cells, primary screen, TRAIL sensitizer project, cell-based, ATPlite luminescence | 360,000 compounds, 1% hits | inhibition (viability loss, TRAIL sensitization), % at 10 µM;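 active means compounds causing at least 50% loss of cell viability in the single-dose screen, relative to plate controls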
HSP90 inh = HSP90 inhibitors, primary screen, cell lysate, luminescence; Heat shock protein HSP 90 (rabbit reticulocyte lysate; luciferase refolding); Rabbit reticulocyte lysate, luciferase refolding luminescence, 3 h; inhibition, % at 5.6 µM; 290,000 compounds, 0.91% hits; AID 1789, 2009;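 active means inhibition above the screen-wide mean plus 3 SD, computed separately per campaign, cut at about 16% in these data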;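 further: 0% = DMSO wells and 100% = 60 µM geldanamycin wells; inhibitors lower the luminescence because luciferase stays unfolded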
PPC-1+TRAIL kill = compounds killing PPC-1 cancer cells with TRAIL present, primary screen, TRAIL potentiator project, ATPLite luminescence, uHTS; PPC-1 cells + TRAIL, ATPLite viability luminescence; cell killing (% activity), % at 4 µM or 5 µM; 220,000 compounds, 0.41% hits; AID 1443, 2008;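 active means cell killing above 50% in the first pass at 4 µM, then a duplicate retest at 5 µM averaging 50% or more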;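 further: plate controls were cells with TRAIL plus DMSO for no effect and medium-only wells lacking cells for full effect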
STAT3 inh-1 = IL-6 driven STAT3 reporter inhibitors, primary screen, U3A cells, luciferase, luminescence, MLSCN library. IL-6 STAT3-luciferase reporter; host cell line lacks STAT1. inhibition, % at 5.5 µM. 190,000 compounds, 0.89% hits;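 active means inhibition above the mean inhibition across all screened compounds plus 3 SD, cut at about 44% in these data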;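 further: 0% = DMSO only wells and 100% = 100 µM nifuroxazide control wells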
STAT3 inh-2 = STAT3 reporter inhibitors, retest of hits, confirmation, U3A cells, luciferase, luminescence; inhibition, % at 5.7 µM; 1,200 compounds, 45% hits; IL-6 STAT3 luciferase reporter; cell line lacks STAT1; AID 1265, 2008; shares compounds with STAT3 inh-1;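 active means inhibition above the hit cutoff computed for the primary STAT3 screen, cut at about 44% in these data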;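 further: 0% = IL-6 plus DMSO and 100% = IL-6 plus nifuroxazide control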
NFkB inh STAT3ct = NF-kB reporter inhibitors in human cells, confirmation, counter-screen for STAT3 inhibitor project, cell-based, HEK293T, luciferase, TNF-alpha stimulus. shares compounds with STAT3 inh-1. TNF-alpha induced. inhibition, % at 5.7 µM. 1,200 compounds, 36% hits. AID 1308, 2008;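 active means inhibition above the mean of solvent-only control wells plus 3 SD, cutoff set per campaign, cut at about 13% in these data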;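 further: 0% = TNF-alpha with DMSO and 100% = TNF-alpha with MG high control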
STAT1 inh STAT3c = STAT1 reporter inhibitors, IFN-gamma induced, confirmation, counter-screen for STAT3 inhibitor project, cell-based, NIH 3T3, luciferase luminescence; inhibition, % at 5.7 µM; NIH 3T3 STAT1-luciferase reporter; AID 1317, 2008; 1,200 compounds, 27% hits; shares compounds with STAT3 inh-1;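 active means inhibition above the mean plus 3 SD of solvent-only control wells, limit set per screening run, cut at about 16% in these data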;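 further: 0% = DMSO with IFN-gamma and 100% = nifuroxazide control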
Numbers without * were called inactive; / = not tested or not shown.

SMILES	STAT1 blocker	HSF1 inhib	C8 TRAIL sens	HSP90 inh	PPC-1+TRAIL kill	STAT3 inh-1	STAT3 inh-2	NFkB inh STAT3ct	STAT1 inh STAT3c
CCN(CC)S(=O)(=O)c1ccc(C(=O)Nc2ccc(Cc3ccncc3)cc2)cc1	22.3	-8.5	31.7	-3.3	8.5	64.5*	61.2*	15.6*	16.5*
CCc1nc2c(OCc3cccc(Cl)c3)cccn2c1N(C)C(=O)c1ccncc1	/	/	-11.2	/	/	/	/	/	/
Fc1ccc(-c2nnc(-c3ccc(Cl)cc3Cl)o2)cc1	11.5	25.4	85.9*	0.1	/	70.4*	36.8	5.7	-65.5
O=C(NC(=S)Nc1ccc2c(c1)OCCO2)c1ccccc1F	-57.6	23.3	22.7	-1.4	10.0	7.7	/	/	/
O=C1c2c(-c3ccc(Br)cc3)noc2CCN1Cc1cn(-c2ccccc2)nn1	/	/	9.3	/	/	/	/	/	/
CC(=O)Nc1ccc2oc(-c3cc(F)c(F)cc3Cl)nc2c1	-36.6	-6.3	44.1	-0.7	-15.1	46.1*	32.4	-24.1	-91.3
CCOc1ccccc1-c1ccc2nccn2c1	/	/	-9.2	/	/	/	/	/	/
NC(=O)c1ccc(N2CCN(S(=O)(=O)c3ccccc3)CC2)c([N+](=O)[O-])c1	24.5	-4.5	44.0	-2.4	20.5	72.1*	70.8*	23.0*	28.3*
CCOC(=O)c1cnc2ccc(C(=O)OC)cc2c1NCCN1CCOCC1	1.8	-5.6	18.3	1.4	10.9	-7.5	/	/	/
N#Cc1c(/N=C/c2ccc(Br)s2)sc2c1CCC2	-23.3	/	-8.2	5.0	2.3	1.7	/	/	/
Clc1ccc(-c2nnc(-c3ccccc3)o2)c(Cl)c1	-4.2	3.9	69.6*	7.3	50.0	58.6*	33.8	-5.2	-77.3
COc1cc2c(cc1OC)C(c1ccc(-c3cc(Cl)ccc3Cl)o1)=NCC2	17.9	5.9	36.5	0.7	9.1	25.5	/	/	/
COc1cccc(C(c2c(C)[nH]n(-c3ccccc3)c2=O)c2c(C)[nH]n(-c3ccccc3)c2=O)c1O	/	9.7	-8.8	/	/	/	/	/	/
O=c1[nH]c(C2CCN(S(=O)(=O)c3ccc4c(c3)OCCO4)CC2)nc2c1nnn2Cc1ccccc1	/	2.1	2.8	9.2	/	/	/	/	/
CN(C)c1ccc(C=Nc2ccccc2C(N)=O)cc1	-38.1	/	85.0*	10.5	79.9*	45.4*	31.1	8.6	-44.5
Cc1sc2ncnc(NC3CCN(Cc4ccccc4)CC3)c2c1C	32.8	-3.2	35.7	2.0	20.2	45.1*	61.5*	16.0*	25.2*
COC(=O)c1ccc(NC(=O)c2ccc(N(C)S(C)(=O)=O)cc2)cc1	0.0	-2.9	-2.4	-1.7	11.4	52.0*	39.1	1.6	-7.9
O=C(Nc1ccc(S(=O)(=O)Nc2ccccc2)cc1)c1ccc(CN2CCOCC2)cc1	21.3	-2.1	37.8	3.5	-13.6	83.9*	77.5*	27.5*	4.5
Cc1sc(NC(=O)c2sc3nc4c(C)cccc4cc3c2N)c(C#N)c1C	4.2	-3.8	32.8	-0.4	33.7	-0.8	/	/	/
Nc1c(-c2ccc(Cl)cc2)cnn1-c1ccccc1	/	8.0	41.0	10.9	/	/	/	/	/
CC[n+]1ccccc1/C=C/c1ccc(N(C)C)cc1	30.9	7.9	32.1	-5.4	26.8	68.3*	60.3*	3.6	13.8
O=c1[nH]c(CSc2ccccn2)nc2c1oc1ccccc12	17.6	47.6	30.1	6.7	30.9	70.9*	18.1	-7.7	-62.3
N#Cc1c(/N=C/c2cccs2)sc2c1CCCCC2	-21.4	-7.9	54.0*	7.2	-8.1	67.0*	21.2	-24.4	-120.6
O=C(Nc1nc2c(s1)CCCC2)c1ccc(Br)o1	-72.2	19.3	57.4*	16.4*	36.0	45.7*	11.7	-30.1	-122.2
CCc1ccc2oc(-c3ccc(OC)cc3)cc(=Nc3c(C)n(C)n(-c4ccccc4)c3=O)c2c1	-7.0	0.5	20.2	10.7	44.6	0.6	/	/	/
SMILES	STAT1 blocker	HSF1 inhib	C8 TRAIL sens	HSP90 inh	PPC-1+TRAIL kill	STAT3 inh-1	STAT3 inh-2	NFkB inh STAT3ct	STAT1 inh STAT3c
CCN(CC)S(=O)(=O)c1ccc(NC(=O)c2ccc(N(C)S(C)(=O)=O)cc2)cc1	4.3	-3.0	20.2	3.2	43.5	80.5*	71.7*	29.5*	7.0
O=C(CCNC(=O)c1ccccc1Cl)Nc1ccc2c(c1)OCO2	-5.7	-4.2	4.7	2.3	12.9	3.3	/	/	/
COC(=O)c1ccc2nc(-c3ccc(F)cc3)c(Cc3ccccc3C(F)(F)F)n2c1	/	/	-2.3	/	/	/	/	/	/
CCOC(=O)CCCN(c1[nH]c(C)c(C)c1C#N)S(=O)(=O)c1ccc(C)cc1	/	/	-8.6	/	/	/	/	/	/
O=C(Nc1nc(-c2ccncc2)cs1)c1ccco1	-19.6	9.0	-3.1	-3.0	-10.5	11.4	/	/	/
Cc1cc(/C=N/n2cnnc2)c(C)n1-c1ccc(OCc2ccc(Cl)cc2)cc1	19.3	-44.5	17.6	5.7	-3.3	77.1*	60.6*	17.5*	15.4
C=CCN=c1scc(-c2ccc3c(c2)NC(=O)CO3)n1/N=C(\C)c1ccccn1	20.7	/	21.6	3.0	13.8	75.3*	74.4*	18.3*	22.0*
O=C(Nc1cccc([N+](=O)[O-])c1)c1ccc(-c2ccccc2)cc1	-0.7	6.0	10.1	-4.2	-5.2	12.7	/	/	/
Cc1ccc2[nH]c3c(=O)n4c(nc3c2c1)SCC4	12.0	-5.1	-4.6	-1.9	-0.6	23.5	/	/	/
CCc1nc(Nc2ccc(OC)c(OC)c2)c2nnn(Cc3ccccc3Cl)c2n1	23.6	10.6	28.1	2.0	-5.9	67.1*	57.8*	17.1*	19.4*
Cc1ccc(NC(=O)c2sc3ccccc3c2Cl)nc1	-31.0	-0.8	70.1*	-5.6	39.6	49.0*	-0.5	0.4	-72.2
Cn1nc(CC(=O)Nc2ccc3c(c2)OCCO3)c2ccccc2c1=O	26.1	-8.9	14.3	5.2	27.4	82.9*	78.3*	34.0*	28.4*
CCOc1cccc(C(=O)Nc2nnc(-c3ccco3)s2)c1	-26.8	/	13.2	4.8	28.6	47.2*	7.1	-15.1	-61.4
CSc1ccc(CN2CCN(C(=O)c3ccc([N+](=O)[O-])cc3)CC2)cc1	3.0	1.3	36.2	-1.1	18.4	54.6*	59.5*	12.6	-3.2
COC(=O)c1ccc(NC(=O)c2ccc(CN3CCOCC3)cc2)cc1	0.5	-4.8	13.2	0.6	23.2	54.1*	39.5	1.1	-5.4
